Reference: PubChem BioAssay AID1159580 (chemical genetic matrix, 2015)
The campaign covered roughly 5,500 compounds. About 2,000 (36%) were called active. About 18% were inconclusive and are not listed. Rule as the data show it: active = normalized growth mostly below about 0.91 (no sharp cut-off); inconclusive = no clear call, values can overlap the other calls; inactive = mostly above about 0.92. The list shows a part of the results.

Assay: chemical genetic growth profiling, strain panel (AID 1159580);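 also: tested at 20 µM; growth read once vehicle control cultures reached saturation at 30 °C; 1 = growth at the plate median or of vehicle wells; lower values mean less growth of the strain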
Conditions: S. cerevisiae deletion strains, growth OD

Measured: normalized growth

CCN(CC)[N+]([O-])=NO
inactive: locus YHR030C, strain SLT2, hits give low values 0.974 | locus YHR079C, strain IRE1, hits give low values 0.986 | locus YJL095W, strain BCK1, hits give low values 0.987 | locus YJR066W, strain TOR1, hits give low values 0.931 | locus YLR113W, strain HOG1, hits give low values 0.961 | locus YNL183C, strain NPR1, hits give low values 0.935 | locus YOR231W, strain MKK1, hits give low values 0.966 | locus YPL256C, strain CLN2, hits give low values 0.951
